# Columns and labels:
# Test in all cases: DAPPL (digital affinity profiling via proximity ligation, sequencing); 10 mM Tris-HCl pH 7.5, 50 mM NaCl, 1 mM DTT, 4% glycerol, room temperature, 30 min; GST-TFs on glutathione beads, 16-mer random dsDNA library, 0.1% formaldehyde crosslink after washing; high values mean tight binding
# [1] = target: T1, FLI1 (Homo sapiens, UniProt Q01543 1-452); settings: protein: recombinant; tags: N-terminal GST; dsDNA, one strand shown
# T1 sequence: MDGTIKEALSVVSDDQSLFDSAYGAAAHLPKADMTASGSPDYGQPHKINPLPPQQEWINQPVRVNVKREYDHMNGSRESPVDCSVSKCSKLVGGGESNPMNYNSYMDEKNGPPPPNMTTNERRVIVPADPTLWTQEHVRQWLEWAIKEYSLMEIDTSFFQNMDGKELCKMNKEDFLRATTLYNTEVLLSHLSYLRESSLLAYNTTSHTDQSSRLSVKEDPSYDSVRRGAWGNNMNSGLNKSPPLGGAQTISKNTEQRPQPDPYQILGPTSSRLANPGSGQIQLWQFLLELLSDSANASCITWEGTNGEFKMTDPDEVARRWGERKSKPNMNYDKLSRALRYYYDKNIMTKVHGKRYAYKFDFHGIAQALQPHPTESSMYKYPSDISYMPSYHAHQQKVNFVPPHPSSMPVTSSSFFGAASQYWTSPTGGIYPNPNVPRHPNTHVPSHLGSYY
# Procedure, shortened: (§1)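 In yeast, human transcription factors were expressed with a GST fusion, then pulled down on glutathione beads and given DNA barcodes. Pooled with a tag-only sample, they were exposed to 200 nmole of a 16-mer random double-stranded DNA library (Tris/NaCl/DTT/glycerol buffer, room temperature, 30 min), washed, crosslinked with 0.1% formaldehyde, proximity-ligated using BsaI/T4 ligase for 1 h at 37 °C, PCR-amplified and read on an Illumina NextSeq500. Each hexamer's frequency of reads for a factor, divided by the matching frequency for the tag-only sample, gives the binding signal.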
# [2] = target: T2, ELK1 (Homo sapiens, UniProt P19419 1-428); settings: protein: recombinant; tags: N-terminal GST; dsDNA, one strand shown
# T2 sequence: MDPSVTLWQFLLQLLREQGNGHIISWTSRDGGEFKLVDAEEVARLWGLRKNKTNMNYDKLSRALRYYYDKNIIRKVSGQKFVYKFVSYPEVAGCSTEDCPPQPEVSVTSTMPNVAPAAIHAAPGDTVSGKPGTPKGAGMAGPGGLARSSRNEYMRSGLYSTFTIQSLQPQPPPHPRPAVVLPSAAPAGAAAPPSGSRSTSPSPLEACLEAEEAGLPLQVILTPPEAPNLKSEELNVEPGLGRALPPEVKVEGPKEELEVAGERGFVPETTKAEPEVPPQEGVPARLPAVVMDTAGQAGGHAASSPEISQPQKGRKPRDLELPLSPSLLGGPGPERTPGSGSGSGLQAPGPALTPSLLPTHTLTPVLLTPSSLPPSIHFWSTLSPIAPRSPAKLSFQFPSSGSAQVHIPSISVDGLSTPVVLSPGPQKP
# Procedure, shortened: as §1
# [3] = target: T3, GABPA (Homo sapiens, UniProt Q06546 1-454); settings: protein: recombinant; tags: N-terminal GST; dsDNA, one strand shown
# T3 sequence: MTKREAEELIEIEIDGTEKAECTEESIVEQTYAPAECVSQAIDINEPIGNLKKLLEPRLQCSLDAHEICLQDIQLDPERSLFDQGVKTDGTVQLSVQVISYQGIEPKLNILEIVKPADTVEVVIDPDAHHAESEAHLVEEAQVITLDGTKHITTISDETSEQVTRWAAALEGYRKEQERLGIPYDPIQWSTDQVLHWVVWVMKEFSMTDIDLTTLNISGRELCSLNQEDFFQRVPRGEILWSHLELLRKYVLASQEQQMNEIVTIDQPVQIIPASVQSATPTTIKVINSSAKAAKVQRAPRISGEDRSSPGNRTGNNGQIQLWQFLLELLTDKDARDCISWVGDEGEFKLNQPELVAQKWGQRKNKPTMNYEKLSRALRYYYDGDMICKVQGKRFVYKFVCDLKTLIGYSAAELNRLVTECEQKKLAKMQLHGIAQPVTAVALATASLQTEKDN
# Procedure, shortened: as §1
# [4] = target: T4, ERG (Homo sapiens, UniProt P11308 1-479); settings: protein: recombinant; tags: N-terminal GST; dsDNA, one strand shown
# T4 sequence: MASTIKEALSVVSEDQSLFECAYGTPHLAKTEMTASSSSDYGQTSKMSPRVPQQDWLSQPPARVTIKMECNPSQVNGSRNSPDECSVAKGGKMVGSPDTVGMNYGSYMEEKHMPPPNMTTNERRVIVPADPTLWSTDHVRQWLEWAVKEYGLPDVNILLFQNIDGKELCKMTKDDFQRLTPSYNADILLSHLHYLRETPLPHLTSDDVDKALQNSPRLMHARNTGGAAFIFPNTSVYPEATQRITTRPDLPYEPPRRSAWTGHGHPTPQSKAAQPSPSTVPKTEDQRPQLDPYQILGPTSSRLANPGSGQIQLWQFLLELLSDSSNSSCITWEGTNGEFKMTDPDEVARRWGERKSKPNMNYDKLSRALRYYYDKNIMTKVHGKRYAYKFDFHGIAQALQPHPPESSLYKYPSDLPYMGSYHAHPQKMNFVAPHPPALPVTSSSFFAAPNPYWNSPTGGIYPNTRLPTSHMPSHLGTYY
# Procedure, shortened: as §1
# [5] = target: ELF1 (Homo sapiens, UniProt P32519 1-619); settings: protein: recombinant; tags: N-terminal GST; dsDNA, one strand shown
# Procedure, shortened: as §1
# [6] = target: T5, EHF (Homo sapiens, UniProt Q9NZC4 1-300); settings: protein: recombinant; tags: N-terminal GST; dsDNA, one strand shown
# T5 sequence: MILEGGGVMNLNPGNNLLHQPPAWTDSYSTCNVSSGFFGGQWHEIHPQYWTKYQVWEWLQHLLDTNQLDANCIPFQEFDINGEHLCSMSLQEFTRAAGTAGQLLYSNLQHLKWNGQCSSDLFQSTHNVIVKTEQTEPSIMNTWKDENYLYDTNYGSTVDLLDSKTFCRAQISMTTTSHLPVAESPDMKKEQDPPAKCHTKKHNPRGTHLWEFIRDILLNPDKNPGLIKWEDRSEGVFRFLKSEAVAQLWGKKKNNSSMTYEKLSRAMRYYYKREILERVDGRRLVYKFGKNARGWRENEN
# Procedure, shortened: as §1
# [7] = target: SPI1 (Homo sapiens, UniProt P17947 1-270); settings: protein: recombinant; tags: N-terminal GST; dsDNA, one strand shown
# Procedure, shortened: as §1
# [8] = target: SPIB (Homo sapiens, UniProt Q01892 1-262); settings: protein: recombinant; tags: N-terminal GST; dsDNA, one strand shown
# Procedure, shortened: as §1
# [9] = target: T6, ELK3 (Homo sapiens, UniProt P41970 1-407); settings: protein: recombinant; tags: N-terminal GST; dsDNA, one strand shown
# T6 sequence: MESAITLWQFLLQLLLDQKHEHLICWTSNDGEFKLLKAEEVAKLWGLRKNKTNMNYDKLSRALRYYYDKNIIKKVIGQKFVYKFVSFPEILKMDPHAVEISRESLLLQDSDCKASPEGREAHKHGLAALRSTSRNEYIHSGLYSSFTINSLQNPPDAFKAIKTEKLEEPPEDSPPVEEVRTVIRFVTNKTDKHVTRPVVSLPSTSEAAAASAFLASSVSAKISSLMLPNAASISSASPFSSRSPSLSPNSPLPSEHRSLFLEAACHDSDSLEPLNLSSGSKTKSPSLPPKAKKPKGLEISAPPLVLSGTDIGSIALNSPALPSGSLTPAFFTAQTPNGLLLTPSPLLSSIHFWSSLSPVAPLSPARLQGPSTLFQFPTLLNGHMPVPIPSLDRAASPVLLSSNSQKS
# Procedure, shortened: as §1
# [10] = target: T7, FEV (Homo sapiens, UniProt Q99581 1-238); settings: protein: recombinant; tags: N-terminal GST; dsDNA, one strand shown
# T7 sequence: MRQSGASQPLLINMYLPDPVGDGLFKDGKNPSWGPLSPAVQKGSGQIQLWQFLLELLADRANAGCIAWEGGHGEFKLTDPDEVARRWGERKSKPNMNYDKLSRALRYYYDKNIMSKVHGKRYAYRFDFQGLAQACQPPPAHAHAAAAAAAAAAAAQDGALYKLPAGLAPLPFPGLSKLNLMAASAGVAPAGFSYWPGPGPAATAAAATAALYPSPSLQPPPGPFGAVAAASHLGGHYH
# Procedure, shortened: as §1
# [11] = target: ETV5 (Homo sapiens, UniProt P41161 1-510); settings: protein: recombinant; tags: N-terminal GST; dsDNA, one strand shown
# Procedure, shortened: as §1
# [12] = target: HSF1 (Homo sapiens, UniProt Q00613 1-529); settings: protein: recombinant; tags: N-terminal GST; chain copies: 3; dsDNA, one strand shown
# Procedure, shortened: as §1
# [13] = target: T8, SPIC (Homo sapiens, UniProt Q8N5J4 1-248); settings: protein: recombinant; tags: N-terminal GST; dsDNA, one strand shown
# T8 sequence: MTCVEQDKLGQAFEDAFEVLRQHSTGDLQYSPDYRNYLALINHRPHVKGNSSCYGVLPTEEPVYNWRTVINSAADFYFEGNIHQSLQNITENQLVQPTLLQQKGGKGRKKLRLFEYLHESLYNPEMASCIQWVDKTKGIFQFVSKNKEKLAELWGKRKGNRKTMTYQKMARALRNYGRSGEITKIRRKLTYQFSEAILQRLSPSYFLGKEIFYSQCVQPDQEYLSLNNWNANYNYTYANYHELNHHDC
# Procedure, shortened: as §1
# [14] = target: ELF4 (Homo sapiens, UniProt Q99607 1-663); settings: protein: recombinant; tags: N-terminal GST; dsDNA, one strand shown
# Procedure, shortened: as §1
# [15] = target: T9, ELK4 (Homo sapiens, UniProt P28324-2 1-405); settings: protein: recombinant; tags: N-terminal GST; dsDNA, one strand shown
# T9 sequence: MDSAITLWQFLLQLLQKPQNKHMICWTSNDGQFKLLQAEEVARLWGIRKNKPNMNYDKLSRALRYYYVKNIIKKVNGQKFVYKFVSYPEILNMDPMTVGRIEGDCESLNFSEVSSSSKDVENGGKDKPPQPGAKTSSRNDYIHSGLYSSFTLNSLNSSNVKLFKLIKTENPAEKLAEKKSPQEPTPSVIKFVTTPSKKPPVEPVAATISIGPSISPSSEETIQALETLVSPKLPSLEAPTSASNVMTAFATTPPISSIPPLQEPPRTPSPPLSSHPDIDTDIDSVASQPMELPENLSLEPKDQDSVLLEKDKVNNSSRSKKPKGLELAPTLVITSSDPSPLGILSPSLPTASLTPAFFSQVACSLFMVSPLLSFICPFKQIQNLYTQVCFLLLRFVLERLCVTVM
# Procedure, shortened: as §1
# [16] = target: T10, ETV2 (Homo sapiens, UniProt O00321 1-342); settings: protein: recombinant; tags: N-terminal GST; dsDNA, one strand shown
# T10 sequence: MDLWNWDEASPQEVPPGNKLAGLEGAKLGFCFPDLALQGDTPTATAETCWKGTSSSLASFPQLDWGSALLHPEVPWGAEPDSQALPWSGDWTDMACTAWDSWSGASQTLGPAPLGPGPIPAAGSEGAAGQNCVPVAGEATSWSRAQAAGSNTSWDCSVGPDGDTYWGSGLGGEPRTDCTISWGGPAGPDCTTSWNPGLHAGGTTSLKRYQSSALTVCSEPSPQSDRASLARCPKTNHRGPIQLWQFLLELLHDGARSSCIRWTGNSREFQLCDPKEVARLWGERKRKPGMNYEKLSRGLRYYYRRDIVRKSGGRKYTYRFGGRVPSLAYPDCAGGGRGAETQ
# Procedure, shortened: as §1
# [17] = target: T11, ELF3 (Homo sapiens, UniProt P78545 1-371); settings: protein: recombinant; tags: N-terminal GST; dsDNA, one strand shown
# T11 sequence: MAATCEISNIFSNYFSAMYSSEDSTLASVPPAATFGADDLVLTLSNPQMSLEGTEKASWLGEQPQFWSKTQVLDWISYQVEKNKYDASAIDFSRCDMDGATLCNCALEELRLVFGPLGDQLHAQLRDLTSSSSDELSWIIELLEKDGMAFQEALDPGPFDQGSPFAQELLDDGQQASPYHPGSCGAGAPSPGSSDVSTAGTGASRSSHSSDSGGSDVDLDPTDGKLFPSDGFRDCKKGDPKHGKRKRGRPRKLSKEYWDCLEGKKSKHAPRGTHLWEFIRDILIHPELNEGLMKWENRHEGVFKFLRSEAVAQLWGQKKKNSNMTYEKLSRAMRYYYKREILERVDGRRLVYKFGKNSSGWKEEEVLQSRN
# Procedure, shortened: as §1
# [18] = target: CRX (Homo sapiens, UniProt O43186 1-299); settings: protein: recombinant; tags: N-terminal GST; dsDNA, one strand shown
# Procedure, shortened: as §1
# [19] = target: ETV1 (Homo sapiens, UniProt P50549 1-477); settings: protein: recombinant; tags: N-terminal GST; dsDNA, one strand shown
# Procedure, shortened: as §1
# ELF1, sequence (P32519 whole entry): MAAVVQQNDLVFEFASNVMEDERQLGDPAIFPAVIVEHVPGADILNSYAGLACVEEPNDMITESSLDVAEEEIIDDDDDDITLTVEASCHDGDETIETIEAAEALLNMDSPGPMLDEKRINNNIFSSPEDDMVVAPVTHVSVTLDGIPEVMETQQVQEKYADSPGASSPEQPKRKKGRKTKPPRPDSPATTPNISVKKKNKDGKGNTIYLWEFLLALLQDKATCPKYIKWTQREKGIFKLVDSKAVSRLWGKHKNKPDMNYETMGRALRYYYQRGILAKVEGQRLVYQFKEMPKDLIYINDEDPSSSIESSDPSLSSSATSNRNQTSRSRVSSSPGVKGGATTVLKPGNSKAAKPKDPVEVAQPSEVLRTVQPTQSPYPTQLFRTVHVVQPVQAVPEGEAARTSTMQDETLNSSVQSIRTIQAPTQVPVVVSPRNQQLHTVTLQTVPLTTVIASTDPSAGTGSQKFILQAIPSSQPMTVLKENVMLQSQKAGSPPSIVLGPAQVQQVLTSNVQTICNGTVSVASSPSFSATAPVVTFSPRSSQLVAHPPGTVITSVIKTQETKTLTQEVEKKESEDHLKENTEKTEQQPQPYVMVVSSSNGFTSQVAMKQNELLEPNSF
# HSF1, sequence (Q00613 whole entry): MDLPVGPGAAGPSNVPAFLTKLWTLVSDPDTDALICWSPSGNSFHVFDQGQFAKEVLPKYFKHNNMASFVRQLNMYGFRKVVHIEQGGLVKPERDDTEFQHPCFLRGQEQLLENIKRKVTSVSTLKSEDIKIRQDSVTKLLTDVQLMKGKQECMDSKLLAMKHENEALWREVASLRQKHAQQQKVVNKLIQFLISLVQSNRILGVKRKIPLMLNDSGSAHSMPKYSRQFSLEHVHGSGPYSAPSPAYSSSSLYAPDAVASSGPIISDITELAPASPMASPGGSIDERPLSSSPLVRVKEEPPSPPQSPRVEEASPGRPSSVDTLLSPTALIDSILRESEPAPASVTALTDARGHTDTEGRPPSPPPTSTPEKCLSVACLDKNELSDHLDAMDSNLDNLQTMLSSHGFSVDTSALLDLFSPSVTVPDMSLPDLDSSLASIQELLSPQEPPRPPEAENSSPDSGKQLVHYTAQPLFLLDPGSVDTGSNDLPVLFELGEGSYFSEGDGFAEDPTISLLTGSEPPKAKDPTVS
# ETV1, sequence (P50549 whole entry): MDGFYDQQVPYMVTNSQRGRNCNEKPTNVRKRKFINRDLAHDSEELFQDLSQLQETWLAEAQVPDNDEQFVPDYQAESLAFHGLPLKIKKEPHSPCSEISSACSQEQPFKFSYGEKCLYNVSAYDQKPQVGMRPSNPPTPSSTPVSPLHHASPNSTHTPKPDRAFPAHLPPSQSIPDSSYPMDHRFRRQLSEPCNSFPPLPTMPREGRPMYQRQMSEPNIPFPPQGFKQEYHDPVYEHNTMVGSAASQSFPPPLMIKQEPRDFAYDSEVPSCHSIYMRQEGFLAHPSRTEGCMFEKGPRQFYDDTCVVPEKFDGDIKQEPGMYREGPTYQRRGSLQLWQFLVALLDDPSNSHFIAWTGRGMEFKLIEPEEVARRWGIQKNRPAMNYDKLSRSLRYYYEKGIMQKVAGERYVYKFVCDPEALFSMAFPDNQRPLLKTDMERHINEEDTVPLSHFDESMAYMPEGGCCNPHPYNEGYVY
# SPIB, sequence (Q01892 whole entry): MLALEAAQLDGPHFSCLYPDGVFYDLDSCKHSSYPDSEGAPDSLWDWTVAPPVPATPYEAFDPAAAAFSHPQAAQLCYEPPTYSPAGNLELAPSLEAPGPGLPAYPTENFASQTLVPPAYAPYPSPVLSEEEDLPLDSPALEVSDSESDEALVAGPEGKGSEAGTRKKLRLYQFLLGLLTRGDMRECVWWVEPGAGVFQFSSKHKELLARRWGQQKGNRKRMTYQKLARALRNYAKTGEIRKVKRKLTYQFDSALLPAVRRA
# ETV5, sequence (P41161 whole entry): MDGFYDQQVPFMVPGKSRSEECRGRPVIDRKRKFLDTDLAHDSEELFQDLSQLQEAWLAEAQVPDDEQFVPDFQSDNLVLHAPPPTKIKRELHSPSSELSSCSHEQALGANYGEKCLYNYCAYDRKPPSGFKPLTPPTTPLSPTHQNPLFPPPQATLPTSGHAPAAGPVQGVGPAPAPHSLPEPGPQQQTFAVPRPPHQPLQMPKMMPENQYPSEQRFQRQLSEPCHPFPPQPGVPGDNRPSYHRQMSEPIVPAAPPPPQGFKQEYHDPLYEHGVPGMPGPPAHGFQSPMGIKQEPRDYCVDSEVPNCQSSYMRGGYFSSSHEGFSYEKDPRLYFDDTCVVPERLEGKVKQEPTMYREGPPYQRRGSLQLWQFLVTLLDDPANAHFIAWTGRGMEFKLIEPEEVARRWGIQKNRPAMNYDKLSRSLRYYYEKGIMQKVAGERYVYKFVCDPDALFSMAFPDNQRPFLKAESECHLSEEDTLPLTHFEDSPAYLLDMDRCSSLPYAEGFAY
# CRX, sequence (O43186 whole entry): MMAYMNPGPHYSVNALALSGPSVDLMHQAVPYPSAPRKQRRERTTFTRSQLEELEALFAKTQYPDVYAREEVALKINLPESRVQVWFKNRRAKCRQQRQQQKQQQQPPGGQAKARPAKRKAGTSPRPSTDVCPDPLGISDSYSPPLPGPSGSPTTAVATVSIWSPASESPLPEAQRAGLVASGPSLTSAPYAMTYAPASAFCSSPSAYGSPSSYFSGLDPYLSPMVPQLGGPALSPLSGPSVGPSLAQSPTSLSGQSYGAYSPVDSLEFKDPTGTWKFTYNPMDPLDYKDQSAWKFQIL
# ELF4, sequence (Q99607 whole entry): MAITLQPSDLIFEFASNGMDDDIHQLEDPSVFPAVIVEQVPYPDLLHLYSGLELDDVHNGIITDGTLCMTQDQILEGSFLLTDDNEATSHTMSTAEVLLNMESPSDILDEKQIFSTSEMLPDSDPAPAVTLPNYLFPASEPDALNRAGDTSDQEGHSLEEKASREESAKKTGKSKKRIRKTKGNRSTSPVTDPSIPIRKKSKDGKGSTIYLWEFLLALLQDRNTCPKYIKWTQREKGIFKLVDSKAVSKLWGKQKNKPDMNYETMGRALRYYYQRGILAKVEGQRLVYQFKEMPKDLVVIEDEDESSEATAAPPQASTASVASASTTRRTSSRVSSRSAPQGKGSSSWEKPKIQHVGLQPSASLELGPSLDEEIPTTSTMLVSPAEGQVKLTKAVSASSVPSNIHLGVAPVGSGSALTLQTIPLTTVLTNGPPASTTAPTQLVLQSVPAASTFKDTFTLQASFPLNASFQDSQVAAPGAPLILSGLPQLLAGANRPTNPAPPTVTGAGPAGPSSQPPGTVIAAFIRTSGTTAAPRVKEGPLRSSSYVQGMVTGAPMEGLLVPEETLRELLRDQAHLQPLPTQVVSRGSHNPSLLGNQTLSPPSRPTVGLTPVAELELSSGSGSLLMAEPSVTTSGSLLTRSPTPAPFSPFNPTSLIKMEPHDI
sequence,measurement,setting,value
AATTGT,binding signal,[1],"1.3 fold enrichment (6-mer frequency, TF over GST control)"
same,binding signal,[2],"1.2 fold enrichment (6-mer frequency, TF over GST control)"
same,binding signal,[3],"1.21 fold enrichment (6-mer frequency, TF over GST control)"
same,binding signal,[4],"1.28 fold enrichment (6-mer frequency, TF over GST control)"
same,binding signal,[5],"1.27 fold enrichment (6-mer frequency, TF over GST control)"
same,binding signal,[6],"1.23 fold enrichment (6-mer frequency, TF over GST control)"
same,binding signal,[7],"1.33 fold enrichment (6-mer frequency, TF over GST control)"
same,binding signal,[8],"1.34 fold enrichment (6-mer frequency, TF over GST control)"
same,binding signal,[9],"1.29 fold enrichment (6-mer frequency, TF over GST control)"
same,binding signal,[10],"1.25 fold enrichment (6-mer frequency, TF over GST control)"
same,binding signal,[11],"1.2 fold enrichment (6-mer frequency, TF over GST control)"
same,binding signal,[12],"1.18 fold enrichment (6-mer frequency, TF over GST control)"
same,binding signal,[13],"1.26 fold enrichment (6-mer frequency, TF over GST control)"
same,binding signal,[14],"1.29 fold enrichment (6-mer frequency, TF over GST control)"
same,binding signal,[15],"1.14 fold enrichment (6-mer frequency, TF over GST control)"
same,binding signal,[16],"1.33 fold enrichment (6-mer frequency, TF over GST control)"
same,binding signal,[17],"1.31 fold enrichment (6-mer frequency, TF over GST control)"
same,binding signal,[18],"1.17 fold enrichment (6-mer frequency, TF over GST control)"
same,binding signal,[19],"1.22 fold enrichment (6-mer frequency, TF over GST control)"
